The campaign covered roughly 200,000 compounds. About 240 (0.12%) were called active. No stated cut-off is given here; in the data, active means inhibition above about 50%; inactive means the rest. For the sample, actives were picked, then their nearest neighbours and some compounds at random.

The subject of the experiment is glucose-6-phosphate dehydrogenase [Leuconostoc mesenteroides]. The experiment can be described thus: L. mesenteroides G6PDH inhibitors, counter-screen for G6PDH-coupled screening assays, biochemical, Leuconostoc mesenteroides enzyme (AID 1020). The settings on record: Purified L. mesenteroides G6PDH, diaphorase/resazurin coupled fluorescence, 45 min; at 5 µM; active compounds read high.
What is called inhibition is the relative decrease from the control value, in per cent. For `CCOC(=O)C1=C(c2ccc(OC)cc2)C(=O)c2ccccc2C1=O`, the inhibition is 31.9% (inactive). As for `CC(C)(C)CC(=O)Nc1nnc(SCC(=O)NCc2cccs2)s1`, the figure is 10.3% (inactive); as for `NC1=NN(c2cccc(C(=O)O)c2)C(=O)C1`, 19.2% (inactive); as for `COc1cc(C(=O)NCc2ccc(-n3cccc3)cc2)cc(OC)c1OC`, 12.2% (inactive). `Cc1cc(/C=N/NC(=O)c2cccnc2)c(C)n1CC(C)C`: the inhibition was 2.9% (inactive). `O=c1[nH]c2ccccc2n2c(-c3ccccc3)nnc12`: the inhibition was 50% (active). Consider `OCCNCCOc1ccc(Cl)c(Cl)c1`, for which the inhibition is 3.7% (inactive). The same measure for `Cc1cccc(-n2c(SCC(N)=O)nc3c(c2=O)C2(CCCCC2)Cc2ccccc2-3)c1`: 7.9% (inactive); for `Cc1ccc(N2C(=O)SC(N(CC(=O)O)c3ccc(C)cc3)C2=O)cc1` (stereo not given): 21.1% (inactive); for `COc1ccc(Cn2c(-c3ccc(Cl)cc3)c[n+]3ccccc23)cc1`: -9.3% (inactive). With `CN(C(=O)CSc1nncc2ccccc12)C1CCCCC1`, the inhibition is -2.2% (inactive).

Take `Cc1ccc(S(=O)(=O)N(CC(=O)Nc2cccc([N+](=O)[O-])c2)Cc2ccc(Cl)cc2)cc1`: the inhibition is -21.7% (inactive). As for `Cc1cc(NS(=O)(=O)c2ccc(NC(=S)NC(=O)c3ccc(F)cc3Cl)cc2)no1`, the figure is 7.4% (inactive). Regarding `O=C(COc1cc(Cl)c(Cl)cc1Cl)NCCc1ccccn1`, the inhibition was 12.4% (inactive). Regarding `COc1cc(NC(=O)c2cccnc2SC)cc(OC)c1`, the inhibition was 5.3% (inactive). `CCc1ccc(N2CC(O)=C(c3nc4ccccc4c(=O)[nH]3)C2=N)cc1`: the inhibition is 16.2% (inactive). For the molecule `Cc1nnnn1/C(=C\c1ccccc1)C(=O)OCC(=O)N1CC2(C)CC1CC(C)(C)C2` (stereo not given), the inhibition is -6.6% (inactive). As for `COc1ccc(/C=C2/C(=O)OCc3cc(OC)c(OC)cc32)c(OC)c1`, the inhibition is -2.8% (inactive). `Cc1cc(C)cc(C(=O)N2CCN=C2SCc2ccc([N+](=O)[O-])cc2)c1`: the inhibition is -0.2% (inactive). For the molecule `CCC(C)NCC(=O)Nc1ccc([N+](=O)[O-])cc1C(=O)Nc1ccccc1F` (stereo not given), the inhibition is 4.8% (inactive). Consider `CC1=C/C(=N\S(=O)(=O)c2ccccc2)C(C(C)C)=CC1=O`, for which the inhibition is 1.5% (inactive).

Turning to `Cc1cccc(NC(=S)NCCN(C2CCCCC2)C2CCCC2)c1`, the inhibition is 3.8% (inactive).

Take `CCOc1ccc(C(=O)Nc2cccc(-c3ccc4nncn4n3)c2)cc1`: the inhibition was 2.6% (inactive). As for `CSc1ccc(CNCCN2CCOCC2)cc1`, the inhibition was 11% (inactive).

For the molecule `CC(C)N(Cc1ccccc1)C(=S)Nc1ccc(OC(F)F)cc1`, the inhibition is 0.3% (inactive).

In the case of `COC(=O)CC(=O)N1CCN(c2ccc(Cl)c(Cl)c2)CC1`, the inhibition is -3.9% (inactive). As for `COc1ccc(-n2cc(CN(C)Cc3n[nH]c(=O)[nH]3)c(-c3cccc(F)c3)n2)cc1`, the figure is 19.5% (inactive); as for `Cc1ccc(C2=NN(C(=O)CSc3nc(N)cc(N)n3)C(c3ccco3)C2)cc1` (stereo not given), -0.7% (inactive); as for `CCCN(CCC)CCCNC(=O)CNC(=O)c1nn(-c2ccc(OC)cc2)c(=O)c2ccccc12`, 6% (inactive). For `O=[N+]([O-])c1cc(S(=O)(=O)CCCN2CCOCC2)ccc1F`, the inhibition is 10.3% (inactive). As to `CCOc1cc(C(=O)OCC(=O)Nc2cccc(C)c2)ccc1OCC(=O)N1CCOCC1`, the inhibition is -19.1% (inactive). The same measure for `Cc1cccc(OCCC(=O)Nc2cc(S(=O)(=O)N3CCCCC3)ccc2N2CCOCC2)c1`: 5.4% (inactive); for `CC(C)(C)N(CC#CCC(O)(c1ccccc1)C1CCCC1)CCO` (stereo not given): 13.4% (inactive); for `COC(=O)c1nc(NC(=O)c2ccc(F)cc2)n[nH]1`: -4.4% (inactive). For the molecule `CCCc1cc(=O)[nH]c(SCC(=O)N2CCN(S(=O)(=O)c3ccc(C)cc3C)CC2)n1`, the inhibition is 2.8% (inactive). As for `N#Cc1ncc(C(F)(F)F)cc1Oc1cccnc1`, the figure is 1.5% (inactive); as for `CS(=O)(=O)c1ccc2nc(NC(=O)c3ccc(Cl)nc3)sc2c1`, -4.6% (inactive). For `OCCC1CN(Cc2cccn2-c2nccs2)CCN1CCc1ccccc1` (stereo not given), the inhibition was 12.9% (inactive). As for `CC(=O)Oc1cc2c(C(=O)NCCN3CCOCC3)c(C)oc2c2ccccc12`, the figure is 51% (active); as for `O=C(N/N=C/c1sc(N2CCCCC2)nc1-c1cccs1)c1cccnc1`, 0.4% (inactive); as for `Cc1cccc(-c2nc3ccccc3c(=O)n2NC(=O)Cc2ccc(Cl)cc2)c1`, 12.9% (inactive). The same measure for `O=C(O)/C=C/c1cn(Cc2ccccc2)nc1-c1cccs1`: 2% (inactive); for `Cc1ccc(NC(=O)OCCNC(=O)c2ccncc2)cc1`: 7.9% (inactive); for `NS(=O)(=O)c1ccc(NC(=O)COC(=O)C2(c3ccc(F)cc3)CCCC2)cc1`: 16.5% (inactive). As for `CCOC(=O)C1CN(S(=O)(=O)c2ccc(F)cc2)C1`, the figure is 4.5% (inactive). As to `CC(C(=O)N=Nc1c(O)n(C)c2ccc(Br)cc12)n1cnc2ccccc2c1=O` (stereo not given), the inhibition is -0.8% (inactive). In the case of `CCn1c(=S)[nH]c2sc3c(c2c1=O)CCCCC3`, the inhibition was -4.4% (inactive). The same measure for `COc1cccc(NC(=O)c2ccc3c(SCC(=O)O)c4c(nc3c2)CCCC4)c1`: 6% (inactive). As for `CCN(CC)C(=O)Cn1cc(S(=O)(=O)CC(=O)NCc2ccc3c(c2)OCO3)c2ccccc21`, the figure is 2.6% (inactive); as for `O=C1Nc2ccc([N+](=O)[O-])cc2C1=Nc1cccc(CO)c1`, 46.7% (inactive); as for `CCOc1cc(NS(=O)(=O)c2ccc(OC)cc2)c(OCC)cc1NC(C)=O`, 6.7% (inactive). As for `O=C(COC(=O)c1cc2c(s1)CCCC2)NCc1ccccc1Cl`, the figure is -30.3% (inactive).

Turning to `CCC(C)NCCOCCOc1ccc(Br)cc1C` (stereo not given), the inhibition was 6.6% (inactive). Regarding `O=C(CN1C(=O)c2cccc3cccc(c23)C1=O)N1CCCCC1`, the inhibition is -0.3% (inactive). The same measure for `CC(=O)Nc1ccc(S(=O)(=O)N(CCc2ccccc2)CC(=O)N/N=C/c2ccc(C(=O)O)cc2)cc1`: 6.2% (inactive). As to `CCOC(=O)/C=C/C(=O)OCC(=O)NC(c1ccccc1)c1ccccc1`, the inhibition is 9.9% (inactive).

In the case of `CCC(=O)Nc1sc(C(=O)Nc2ccccc2)c(C)c1C(=O)OC`, the inhibition is 7.8% (inactive).

With `COc1ccc2c(c1)c(=O)c(C(=O)c1ccc(Cl)cc1)cn2CC(=O)Nc1ccc(F)cc1`, the inhibition was -1.7% (inactive). As to `CCN1CCN(C(=O)c2ccc(CN(c3ccc(C)c(C)c3)S(C)(=O)=O)cc2)CC1`, the inhibition is 4.1% (inactive). The same measure for `Cc1ccc(C(=O)N2CC(=O)Nc3ccccc32)o1`: 2.3% (inactive); for `COc1cc(NC(=S)NNC(=O)CC(C)C)c(OC)cc1Cl`: -0.9% (inactive); for `COC(=O)c1ccc(NC(=O)CSc2nncc3ccc(OC)c(OC)c23)cc1`: 2.5% (inactive). As for `COc1ccc(/C=N/S(=O)(=O)c2ccccc2)cc1OC`, the figure is 8.4% (inactive).

Regarding `CSc1c(SCc2ccccc2)cnn(Cc2ccccc2)c1=O`, the inhibition was 5.1% (inactive).

Turning to `CCNC(=O)c1ccc(OCC(=O)Nc2ccc(F)cc2)c(OC)c1`, the inhibition was 0% (inactive). The same measure for `COC(=O)C1=NNC2(c3ccc(C)cc3)C(=O)N(c3cccc(C)c3C)C(=O)C12` (stereo not given): 5.9% (inactive); for `O=C(N/N=C/c1ccccn1)C12CC3CC(CC(C3)C1)C2`: 1.5% (inactive).

`O=C(/C=C/c1ccc(Cl)c([N+](=O)[O-])c1)c1cccnc1`: the inhibition was 0.4% (inactive). As to `CCNC(=S)N(CCc1c(C)[nH]c2ccc(C)cc12)Cc1ccco1`, the inhibition was 13.2% (inactive). As for `Cc1nc2ccc(NC(=S)N3CCC(C)CC3)cc2nc1C`, the figure is 29.3% (inactive); as for `CC(C)CC[n+]1ccn(C2=C([O-])c3ccccc3C(=O)/C2=N\S(=O)(=O)c2ccccc2)c1`, 52.9% (active). The same measure for `C/C(Cc1ccccc1)=N\NC(=O)CNC(=O)c1cccc(Br)c1`: 8.4% (inactive); for `COC(=O)c1c(NC(=O)COC(=O)[C@@H](NS(=O)(=O)c2ccccc2)C(C)C)sc2c1CCC2`: -20.8% (inactive). As for `O=C(c1snnc1-c1ccccc1)N1CCOCC1`, the figure is -2.4% (inactive); as for `O=C(NC(=S)NC1CCSC1=O)c1ccccc1F` (stereo not given), 13.8% (inactive); as for `COc1ccc([C@H]2[C@H](C(C)=O)N3N=Cc4ccccc4C3C23C(=O)OC(C)(C)OC3=O)cc1` (stereo not given in full), 4% (inactive).

Consider `Nc1ncnc(Nc2cccc(Cl)c2Cl)n1`, for which the inhibition is 15% (inactive). The same measure for `CCOC(=O)c1ccc[n+](CC(=O)Nc2ccccc2OC(F)F)c1`: 6.3% (inactive). The same measure for `CCOC(=O)c1c(NC(=O)CNC2CCCc3ccccc32)sc(C(N)=O)c1C` (stereo not given): 2.5% (inactive); for `COc1ccccc1CNC(=O)C1Cc2ccccc2C(=O)O1` (stereo not given): 14.2% (inactive); for `COc1ccc(C(=O)C2CCCN(C(=O)c3cc4nc(C)cc(C)n4n3)C2)cc1F` (stereo not given): 0.8% (inactive). As for `CC(=O)n1cc([C@H]2C=C(C(=O)N3CCOCC3)O[C@@H](OCc3ccc(CO)cc3)C2)c2ccccc21`, the figure is 13.3% (inactive); as for `O=C(CSc1nnc(SCc2ccc(Cl)cc2)s1)N/N=C/c1ccccc1Cl`, -21.5% (inactive). As for `O=C(Nc1ccc(N2CCN(C(=O)c3cccs3)CC2)cc1)c1cccnc1Cl`, the inhibition is 5.3% (inactive). `CCOC(=O)C(C)Oc1cccc2c(=O)n(CC(=O)NCCc3ccc(OC)c(OC)c3)ccc12` (stereo not given): the inhibition was 12.1% (inactive). As to `COc1ccccc1N=Cc1c(O)c2ccccc2oc1=O`, the inhibition was 2.9% (inactive). On to `CCC(C)(C)c1ccc(OCC(=O)N(C)C)c(C(C)(C)CC)c1`, for which the inhibition is -0.6% (inactive). As for `CCOC(=O)Cc1cc(=O)[nH]c(=O)[nH]1`, the figure is 4.9% (inactive).

With `O=C(COc1ccc(S(=O)(=O)NCc2ccccc2)cc1)N1CCOCC1`, the inhibition was 4.2% (inactive). The same measure for `CCc1nc(C)cn1S(=O)(=O)c1cc([N+](=O)[O-])ccc1Cl`: 6.7% (inactive). As for `CC1CCCCN1C(=S)NCc1ccccc1` (stereo not given), the figure is -13% (inactive); as for `CCOC(=O)c1oc2c(CN3CCN(C)CC3)c(O)ccc2c(=O)c1-c1ccc(Br)cc1`, -12.6% (inactive). The same measure for `Cc1ccc2cc(C)c(N3CCC(C)CC3)nc2c1`: 12.3% (inactive); for `CCO[C@H]1OC(C(=O)N2CCOCC2)=C[C@@H](c2ccc3c(c2)OCO3)[C@@H]1CCCO`: 9.9% (inactive). `COc1ccc(C)cc1NC(=O)C(OC(=O)c1cccc(S(=O)(=O)N(C)c2ccccc2)c1)c1ccccc1` (stereo not given): the inhibition was 0.4% (inactive).

For the origin of these results see PubChem BioAssay AID1020 (Sanford-Burnham Center for Chemical Genomics, 2008).
